According to PubChem BioAssay (Tox21):
Results filed as inconclusive are left out. The source made the active and inactive calls. Unless noted, the call rests on the fitted dose curve; in most records, active means well fitted curve in the direction sought with a large enough effect in the repeat runs; inconclusive means weak or mixed curves; inactive means no such curve, though single readings can be large; an effect the other way counts as inactive or inconclusive.

How the values were obtained:
[1] = molecular target: Retinoic acid receptor RXR-alpha (Homo sapiens) (UniProt P19793); assay: qHTS assay to identify small molecule agonists of the RXR signaling pathway (AID 1159527; calls by dose curve; further: nearly all actives have a fitted effect of over 35% in size)
Chain of Retinoic acid receptor RXR-alpha (Homo sapiens) (P19793 whole entry, looked up): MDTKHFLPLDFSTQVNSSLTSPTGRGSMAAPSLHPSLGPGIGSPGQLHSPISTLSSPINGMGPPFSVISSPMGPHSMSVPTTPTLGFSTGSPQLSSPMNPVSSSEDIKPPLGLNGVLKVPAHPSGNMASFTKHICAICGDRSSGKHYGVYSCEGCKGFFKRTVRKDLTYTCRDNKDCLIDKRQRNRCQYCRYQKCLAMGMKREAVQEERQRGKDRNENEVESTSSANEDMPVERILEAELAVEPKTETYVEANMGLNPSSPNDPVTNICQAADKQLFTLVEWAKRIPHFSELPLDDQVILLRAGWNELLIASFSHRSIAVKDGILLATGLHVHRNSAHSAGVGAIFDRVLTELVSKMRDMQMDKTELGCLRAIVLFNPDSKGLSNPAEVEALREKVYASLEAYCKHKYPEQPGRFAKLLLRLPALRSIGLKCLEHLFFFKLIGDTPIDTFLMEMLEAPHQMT
Outline: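 GeneBLAzer RXR-alpha-UAS-bla HEK 293T cells in medium with 2% charcoal-stripped FBS, pre-incubated 5 hr at 37 C, then exposed to compounds 16 hr. Beta-lactamase reporter read by FRET substrate, 2 hr room temperature, 460/530 nm emission.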

[2] = qHTS assay to identify small molecule agonists of the RXR signaling pathway - cell viability counter screen (AID 1159529); further: series mostly up to about 77 µM; nearly all actives have a fitted effect of over 50% in size
Outline: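 RXR-alpha-UAS-bla HEK 293T cells in medium with 2% charcoal-stripped FBS were preincubated 5 hr, then exposed to compounds for 16 hr at 37 C. Viability was read as CellTiter-Glo luminescence after 30 min at room temperature.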

[3] = qHTS assay to identify small molecule antagonists of the retinoid acid receptor (RAR) signaling pathway - cell viability counter screen (AID 1159551); further: nearly all actives have a fitted effect of over 35% in size
Outline: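 C3RL4 RARE-luciferase cells, 1,000/well, incubated overnight, then dosed with compound plus 1 uM retinol (final). After 6 hr at 37 C, viability read by CellTiter-Glo ATP luminescence following 30 min at room temperature.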

[4] = qHTS assay to identify small molecule antagonists of the retinoic acid receptor (RAR) signaling pathway (AID 1159552; further: nearly all actives have a fitted effect of over 50% in size)
Outline: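 RARE-luc C3RL4 cells; cpds + 1 uM (final) retinol, 6 hr, 37 C/5% CO2; luciferase reagent, 30 min RT, luminescence readout. Inhibitors of retinol-driven signal scored.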

[5] = qHTS assay to identify small molecule agonists of the retinoic acid receptor (RAR) signaling pathway (AID 1159553)
Outline: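 C3RL4 RARE-luciferase cells were seeded at 1,000/well and grown overnight at 37 C, then exposed to compounds for 6 hr at 37 C, 5% CO2. Luciferase reagent was added and luminescence was read after 30 min at room temperature.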

[6] = qHTS assay to identify small molecule antagonists of the estrogen related receptor (ERR) signaling pathway - cell viability counter screen (AID 1224818); further: series mostly up to about 46 µM
Outline: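 ERR cells, 2,000 per well, compound added after 6 h and incubated 17.5 h at 37 C. Viability read by CellTiter-Fluor fluorescence after a further 30 min at 37 C.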

[7] = qHTS assay to identify small molecule antagonists of the estrogen related receptor (ERR) signaling pathway (AID 1224819;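 further: luminescence from an ERR-driven luciferase reporter measured with One-Glo reagent; series mostly up to about 46 µM; nearly all actives have a fitted effect of over 50% in size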)
Outline: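 ERR reporter cell line (NTP) plated at 2,000 cells/well, settled 6 h at 37C/5% CO2, then exposed to LOPAC compounds for 18 h at 37C. One-Glo luciferase luminescence read after 30 min at room temperature.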

[8] = qHTS assay to identify small molecule agonists of the estrogen related receptor (ERR) signaling pathway (AID 1224820)
Outline: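 ERR reporter cell line (from NTP), 2,000 cells/well, incubated 6 h before compound addition, then 18 h at 37 C. Luminescence measured 30 min after One-Glo reagent at room temperature.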

[9] = tested on: estrogen-related receptor alpha (ERRalpha) with PGC-1alpha coactivator, human; assay: qHTS assay to identify small molecule antagonists of the estrogen related receptor signaling pathway with the pleiotropic PPARgamma coactivator (PGC) (AID 1224821; calls by dose curve;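 further: series mostly up to about 46 µM; lower luminescence signal means antagonism of PGC/ERR signalling; nearly all actives have a fitted effect of over 50% in size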)
Outline: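 PGC/ERR reporter cell line, plated 6 h before compound addition, then exposed 18 h at 37 °C. Luciferase activity read by luminescence 30 min after One-Glo addition; decrease indicates antagonism.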

[10] = qHTS assay to identify small molecule antagonists of the estrogen related receptor signaling pathway with the pleiotropic PPARgamma coactivator (PGC) cell viability counter screen (AID 1224822; further: series mostly up to about 46 µM)
Outline: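 PGC/ERR cells rested 6 h, then compound-treated 17.5 h at 37 C. CellTiter-Fluor added for 30 min at 37 C, viability measured by fluorescence intensity.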

[11] = qHTS assay to identify small molecule agonists of the estrogen related receptor signaling pathway with the pleiotropic PPARgamma coactivator (PGC) (AID 1224823)
Outline: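 PGC/ERR reporter cells seeded 6 h, then exposed to compounds (23 nL in DMSO) for 18 h at 37 C. One-Glo luciferase luminescence read after 30 min at room temperature.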

[12] = qHTS assay to identify small molecule antagonists of the estrogen related receptor (ERR) signaling pathway from Tox21 library - cell viability counter screen (AID 1224834); further: nearly all actives have a fitted effect of over 30% in size
Outline: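 ERR reporter cells, 2,000 per well, rested 6 h, then exposed to compound in DMSO for 17.5 hours at 37 C. Viability read as fluorescence after 30 min with CellTiter-Fluor.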

[13] = molecular target: Luciferin 4-monooxygenase (Photinus pyralis) (UniProt P08659); assay: qHTS assay to identify small molecule inhibitors of firefly luciferase (AID 1224835); further: series mostly up to about 120 µM; nearly all actives have a fitted effect of over 25% in size
Chain of Luciferin 4-monooxygenase (Photinus pyralis) (P08659 whole entry, looked up): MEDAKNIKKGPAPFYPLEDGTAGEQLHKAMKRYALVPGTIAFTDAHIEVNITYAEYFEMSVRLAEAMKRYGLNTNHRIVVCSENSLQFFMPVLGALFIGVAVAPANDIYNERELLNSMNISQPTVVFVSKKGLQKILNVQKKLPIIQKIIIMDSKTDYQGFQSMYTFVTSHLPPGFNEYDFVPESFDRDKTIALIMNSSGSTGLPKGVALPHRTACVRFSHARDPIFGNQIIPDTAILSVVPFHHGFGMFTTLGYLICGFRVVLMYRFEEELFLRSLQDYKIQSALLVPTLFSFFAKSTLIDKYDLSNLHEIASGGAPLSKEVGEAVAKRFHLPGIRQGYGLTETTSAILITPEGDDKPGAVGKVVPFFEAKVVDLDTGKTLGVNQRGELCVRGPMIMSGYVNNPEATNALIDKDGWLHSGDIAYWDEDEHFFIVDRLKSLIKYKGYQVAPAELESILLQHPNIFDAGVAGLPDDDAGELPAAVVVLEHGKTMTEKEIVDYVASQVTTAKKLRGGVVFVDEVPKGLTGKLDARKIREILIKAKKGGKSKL
Outline: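 Biochemical qHTS: compounds run as interplate titrations against purified firefly enzyme, with D-luciferin and ATP each at its KM concentration. Light output recorded by CCD imaging.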

[14] = qHTS assay to identify small molecule agonists of the constitutive androstane receptor (CAR) signaling pathway - cell viability counter screen (AID 1224836); further: series mostly up to about 92 µM; nearly all actives have a fitted effect of over 45% in size
Outline: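 HepG2 cells stably carrying hCAR and a CYP2B6-2.2kb reporter were plated 4 h, then given compounds at 15 concentrations plus PK11195 (final 0.75 uM). After 23 h at 37 C, viability was read by CellTiter-Fluor fluorescence.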

[15] = qHTS assay to identify small molecule antagonists of the constitutive androstane receptor (CAR) signaling pathway - cell viability counter screen (AID 1224837); further: series mostly up to about 92 µM; nearly all actives have a fitted effect of over 45% in size
Outline: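 HepG2 cells stably carrying hCAR and CYP2B6-2.2kb reporter, stimulated with 50 nM CITCO and compounds at 15 concentrations for 23 h at 37 C. Viability measured by CellTiter-Fluor fluorescence.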

[16] = molecular target: Nuclear receptor subfamily 1 group I member 3 (Homo sapiens) (UniProt Q14994); assay: qHTS assay to identify small molecule antagonists of the constitutive androstane receptor (CAR) signaling pathway (AID 1224838); further: nearly all actives have a fitted effect of over 40% in size
Chain of Nuclear receptor subfamily 1 group I member 3 (Homo sapiens) (Q14994 whole entry, looked up): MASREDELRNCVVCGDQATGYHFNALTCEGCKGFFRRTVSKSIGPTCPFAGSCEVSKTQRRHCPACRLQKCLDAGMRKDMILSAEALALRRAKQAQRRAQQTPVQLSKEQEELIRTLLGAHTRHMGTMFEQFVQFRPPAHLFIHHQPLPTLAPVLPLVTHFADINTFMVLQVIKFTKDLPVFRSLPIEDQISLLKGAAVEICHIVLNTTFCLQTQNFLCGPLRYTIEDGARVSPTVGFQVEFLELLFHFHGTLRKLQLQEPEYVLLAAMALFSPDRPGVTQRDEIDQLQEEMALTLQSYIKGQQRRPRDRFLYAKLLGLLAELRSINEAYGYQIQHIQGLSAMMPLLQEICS
Outline: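 HepG2 cells stably carrying hCAR and a CYP2B6-2.2kb luciferase reporter, seeded 4 hrs before compound (15 concentrations). Stimulated with 50 nM CITCO for 24 hr at 37 C. ONE-Glo luminescence read after 30 min at room temperature.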

[17] = molecular target: Nuclear receptor subfamily 1 group I member 3 (Homo sapiens) (UniProt Q14994); assay: qHTS assay to identify small molecule agonists of the constitutive androstane receptor (CAR) signaling pathway (AID 1224839); further: series mostly up to about 92 µM; nearly all actives have a fitted effect of over 15% in size
Outline: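 HepG2 cells stably expressing hCAR and a CYP2B6-2.2kb luciferase reporter were treated with compounds at 15 concentrations plus 0.75 uM PK11195 (final) for 24 h at 37 C; luminescence was read after ONE-Glo addition.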

[18] = qHTS assay to identify small molecule antagonists of the estrogen related receptor signaling pathway with the pleiotropic PPARgamma coactivator (PGC) from Tox21 10K library - cell viability counter screen (AID 1224840; active means well fitted cell-killing curve with a large enough effect in the repeat runs, not every such curve was filed as active; further: nearly all actives have a fitted effect of over 40% in size)
Outline: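 PGC/ERR cells (2,000/well) plated 6 h, then compound-treated for 17.5 h at 37 C. Viability measured by CellTiter-Fluor fluorescence after 30 min at 37 C, multiplexed with the pathway assay.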

[19] = qHTS assay to identify small molecule agonists of the estrogen related receptor signaling pathway with the pleiotropic PPARgamma coactivator (PGC) from Tox21 10K library (AID 1224842); further: nearly all actives have a fitted effect of over 15% in size
Outline: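 PGC/ERR reporter cell line, 2,000 cells per well, incubated 6 h at 37 C before 23 nL compound in DMSO was added. After 18 h at 37 C, One-Glo luminescence read following 30 min at room temperature.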

[20] = molecular target: Thyrotropin receptor (Homo sapiens) (UniProt P16473); assay: qHTS assay to identify small molecule agonists of the thyroid stimulating hormone receptor (TSHR) signaling pathway (AID 1224843; calls by dose curve; further: nearly all actives have a fitted effect of over 45% in size)
Chain of Thyrotropin receptor (Homo sapiens) (P16473 whole entry, looked up): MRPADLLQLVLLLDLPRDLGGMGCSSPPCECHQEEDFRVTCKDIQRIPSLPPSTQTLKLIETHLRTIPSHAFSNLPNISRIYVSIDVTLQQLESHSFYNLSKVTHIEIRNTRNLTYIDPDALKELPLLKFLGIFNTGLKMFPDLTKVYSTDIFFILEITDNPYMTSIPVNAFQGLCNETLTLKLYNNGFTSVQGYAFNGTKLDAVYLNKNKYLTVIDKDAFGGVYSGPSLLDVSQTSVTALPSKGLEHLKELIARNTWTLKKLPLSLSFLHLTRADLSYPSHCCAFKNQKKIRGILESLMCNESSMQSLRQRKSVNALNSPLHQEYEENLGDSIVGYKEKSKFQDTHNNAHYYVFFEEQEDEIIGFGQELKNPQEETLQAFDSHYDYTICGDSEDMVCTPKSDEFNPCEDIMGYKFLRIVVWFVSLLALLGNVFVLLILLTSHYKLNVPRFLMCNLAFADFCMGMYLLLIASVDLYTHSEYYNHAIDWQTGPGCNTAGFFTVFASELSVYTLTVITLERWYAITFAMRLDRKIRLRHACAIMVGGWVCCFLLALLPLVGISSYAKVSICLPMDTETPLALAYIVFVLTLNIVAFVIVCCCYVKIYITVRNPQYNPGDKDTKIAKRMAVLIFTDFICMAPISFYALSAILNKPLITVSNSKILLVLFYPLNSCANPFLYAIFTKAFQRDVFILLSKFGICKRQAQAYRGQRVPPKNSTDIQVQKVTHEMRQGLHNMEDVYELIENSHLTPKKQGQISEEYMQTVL
Outline: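 TSHR-HEK293 cells in agonist mode, 30 min room-temperature step, then cAMP measured by competitive HTRF (cAMP-d2 with anti-cAMP cryptate) after 1 h at room temperature. Tested at 15 concentrations in triplicate.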

Measured: Potency

CNCC(O)c1ccc(O)cc1 (stereo not given)
inactive: [1] | [2] | [3] | [4] | [5] | [6] | [7] | [8] | [9] | [10] | [11] | [12] | [13] | [14] | [15] | [16] | [17] | [18] | [19]

ClCCOCCCl
inactive: [1] | [2] | [3] | [4] | [5] | [12] | [13] | [14] | [15] | [18]

FC(F)(F)c1ccc(Cl)cc1
inactive: [1] | [2] | [3] | [4] | [5] | [12] | [13] | [14] | [15] | [16] | [17] | [18] | [20]

CSc1nnc(C(C)(C)C)c(=O)n1N
inactive: [1] | [2] | [3] | [4] | [5] | [12] | [13] | [14] | [15] | [16] | [17] | [18] | [20]

Cl/C=C/Cl
inactive: [1] | [2] | [3] | [4] | [5] | [12] | [13] | [14] | [15] | [18]

Oc1c(Br)cc(Br)cc1Br
inactive: [1] | [2] | [3] | [4] | [5] | [12] | [13] | [14] | [15] | [16] | [17] | [18] | [20]

COS(=O)(=O)OC
inactive: [1] | [2] | [3] | [4] | [5] | [12] | [13] | [14] | [15] | [18]

Nc1nc(N)nc(NC2CC2)n1
inactive: [1] | [2] | [3] | [4] | [5] | [12] | [13] | [14] | [15] | [18] | [19]

CCOP(=S)(OCC)Oc1ccc([N+](=O)[O-])cc1
inactive: [1] | [2] | [3] | [4] | [5] | [12] | [13] | [14] | [15] | [16] | [18] | [20]

C=CC#N
inactive: [1] | [2] | [3] | [4] | [5] | [12] | [13] | [14] | [15] | [16] | [17] | [18] | [19] | [20]

C[C@H]1C(=O)O[C@@H]2CCN3CC=C(COC(=O)[C@](C)(O)[C@]1(C)O)[C@H]23
inactive: [1] | [2] | [3] | [4] | [5] | [12] | [13] | [14] | [15] | [18]
